# Source: PubChem BioAssay (NCI)
# Compounds without any hit were thinned out: in the full panel of roughly 79,000, 15% have a hit. Values without a mark were called inactive. Active and inactive are the calls of the source. Cut-off read from the data, not from the text of the source: active = growth inhibition above about 70%; inactive = the rest.
# Columns and labels:
# [1] = NCI Yeast Anticancer Drug Screen. Data for the rad50 strain (AID 155);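 note: 0% = growth of vehicle-only cultures of the same strain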; settings: S. cerevisiae rad50 strain growth inhibition; at 50.0 µM; stronger effect = higher value
# Outline: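 Compounds were tested on a yeast strain with an engineered DNA damage repair alteration; the reported value is growth inhibition normalised to vehicle treatment.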
# [2] = NCI Yeast Anticancer Drug Screen. Data for the mec2-1 strain (AID 157); settings: S. cerevisiae mec2-1 strain, at 50.0 µM, stronger effect = higher value
# Outline: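 Vehicle-treated cultures served as reference for growth inhibition of compound-exposed mec2-1 yeast.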
# [3] = NCI Yeast Anticancer Drug Screen. Data for the sgs1 mgt1 strain (AID 161);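 note: 0% = growth of cultures given vehicle only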; settings: S. cerevisiae sgs1 mgt1 strain, at 50.0 µM, stronger effect = higher value
# Outline: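 Read-out: growth inhibition vs vehicle controls. Cells: mutant yeast strain deficient in DNA damage repair.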
# [4] = NCI Yeast Anticancer Drug Screen. Data for the cln2 rad14 strain (AID 165);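 note: 0% = growth equal to vehicle treated cultures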; settings: S. cerevisiae cln2 rad14 strain, at 50.0 µM, stronger effect = higher value
# Outline: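 Each compound was tested on cln2 rad14 yeast. Inhibition of growth was calculated against vehicle-exposed controls.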
# [5] = NCI Yeast Anticancer Drug Screen. Data for the bub3 strain (AID 167); settings: S. cerevisiae bub3 mutant strain, at 50.0 µM, stronger effect = higher value
# Outline: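 Growth of a checkpoint-deficient yeast mutant is measured after compound exposure. Values represent inhibition relative to vehicle.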
# [6] = NCI Yeast Anticancer Drug Screen. Data for the mlh1 rad18 strain (AID 175); settings: S. cerevisiae mlh1 rad18 strain growth inhibition; at 50.0 µM; stronger effect = higher value
# Outline: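 Vehicle-treated cultures served as the reference for growth inhibition in a yeast strain carrying DNA damage repair alterations exposed to each compound.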
SMILES,growth inhibition [1],growth inhibition [2],growth inhibition [3],growth inhibition [4],growth inhibition [5],growth inhibition [6]
CN(C)CCOC(=S)S,1.85%,-0.4%,-9.3%,1.5%,10.3%,-1%
C[n+]1c(/C=C/C=C/c2ccccc2)oc2ccccc21,-38.3%,-2.25%,-22.6%,-11.2%,5.8%,9.7%
O=C(O)CS(=O)(=O)Cc1ccccc1,-12.7%,-9.85%,-9.25%,-60.6%,-7.9%,-6.5%
C/C=C/CNc1ccc(C)cc1,30.5%,20.9%,25.7%,28.4%,2.2%,22.8%
O=C1c2cc3c(cc2CC12Cc1cc4c(cc1C2=O)CCCC4)CCCC3,-42.1%,-14.2%,-22.3%,-16.8%,-4.25%,-37.1%
CC(=O)CC(=O)CCCCC(=O)O,-0.15%,-11.1%,-6.55%,-22.6%,-5.6%,4.8%
CCOC(=O)N/C=C/C(C)=O,-31.1%,-14.2%,-1.5%,-29.4%,-6.35%,-14.5%
C=CCN=C1NC(=O)C(CC(=O)Nc2cccc(Cl)c2)S1 (configuration not stated),-41%,-25%,-34.2%,6.85%,-36.5%,-22.4%
CC(=O)Oc1ccc[nH]c1=O,5.25%,-22.1%,0.9%,24.6%,14.3%,2.4%
CN(C)CCC(=O)C(=Cc1ccc(O)cc1)C(=O)CCN(C)C,-35.2%,-38.1%,-2.4%,-3.5%,7.1%,-39.5%
CC/C(=C/c1cccc([N+](=O)[O-])c1)C(=O)O,-9.3%,-23.9%,0%,6.1%,-13.7%,-0.2%
CCN=C1SCCCS1,-8.8%,-22.8%,-13.4%,-19.5%,-15.9%,-14.8%
O=C(Nc1ccc(Cl)cc1)OCCN(CCOC(=O)Nc1ccc(Cl)cc1)C(=O)Nc1ccc(Cl)cc1,19.3%,-19.1%,1.65%,-3.25%,-7.8%,9.15%
Cc1ccc(S(=O)(=O)CCC(=O)c2ccc([N+](=O)[O-])cc2)cc1,9.35%,20.1%,14.8%,6.65%,3.05%,16.9%
O=Cc1ccc(C(=O)O)cc1,-1.35%,-14.6%,0.25%,-13.2%,-12.8%,-9.6%
CN(/N=C/C=N/N(C)C1=NCCN1)C1=NCCN1,4.35%,-5.75%,0.15%,8.05%,0.25%,-9.65%
CCC(=O)Cc1ccc(OC)c(OC)c1,-0.3%,-3.5%,19.6%,7.3%,9.35%,2.5%
O=C(O)c1ccc(Cl)c2ncccc12,5.3%,1.25%,-1.3%,-28.2%,-9.75%,13.2%
COC1=CC(=O)[C@H]2[C@H](C)C(c3ccccc3)[C@@]2(C)C1=O (some centres not stated),-21.5%,-1.5%,-16.6%,2.1%,-0.05%,-20.2%

SMILES,growth inhibition [1],growth inhibition [2],growth inhibition [3],growth inhibition [4],growth inhibition [5],growth inhibition [6]
O=c1[nH]c(=O)c2nc3cc(-c4ccc5nc6[nH]c(=O)[nH]c(=O)c6nc5c4)ccc3nc2[nH]1,14.2%,12.1%,12.4%,54%,2.65%,7%
CSc1ccc(N=Cc2ccccc2O)cc1,11.2%,-40%,22.2%,15.1%,8.85%,19.4%
O=c1n(-c2ccccc2)c(=O)n2c(=O)n(-c3ccccc3)c(=O)n12,-23.4%,-1.55%,-10.7%,-44.9%,-9%,1.15%
CCCC(NC(C)=O)C(=O)O (configuration not stated),8.6%,2.75%,2.8%,-21.1%,1.15%,8%
CC1=CC(=O)N2CCN=C2S1,-7.05%,-14.9%,1.65%,-20.6%,-3%,-5.75%
CCOc1ccc(C2OCC(C)O2)cc1OC (configuration not stated),13.2%,13.6%,2.3%,10.3%,-0.5%,11.7%
CC1(C)N=C(N)N=C(N)N1c1ccc(C(=O)c2ccccc2)cc1,2.65%,-3.5%,-3.3%,-3.1%,13.5%,15.5%
Nc1nc(C=O)c(CCc2ccccc2)c(=O)[nH]1,6.8%,8.95%,-7.8%,-28.7%,-11%,-12.4%
O=C(/C=N\O)c1ccncc1,-13.8%,-16.9%,-30.8%,-16.1%,-8.65%,-35.7%
CC(C)CC(CN(C)C)C(=O)/C=C/c1ccccc1 (configuration not stated),18.2%,-2.25%,19.4%,-6.95%,11.8%,22.1%
COc1ccc2[nH]cc(C(=O)C(=O)NC34CC5CC(CC(C5)C3)C4)c2c1,12.7%,6%,-5.2%,-1.7%,16.2%,-22.5%
O/N=C1/CCCCCC1NO (configuration not stated),-23.8%,-24.1%,-22.7%,15.4%,-18.1%,-13.1%
NC1=NC2(COC(c3ccccc3)(c3ccccc3)c3ccccc3)OC(COC(c3ccccc3)(c3ccccc3)c3ccccc3)C(O)C2O1 (configuration not stated),28.4%,-5.4%,30.6%,5.25%,34.4%,13.4%
CN(C)CCCN=c1c2ccccc2n(C)c2[nH]c(=O)n(C)c(=O)c12,-32.1%,-0.75%,-16.2%,-9.2%,0.05%,-6.85%
CC(Nc1ccc(Cl)c(Cl)c1)C1CCOC1=O (configuration not stated),85.5% (active),97% (active),94.8% (active),80% (active),94.8% (active),95.5% (active)
CCCC(=O)c1ccc(C)cc1,-1.2%,-18.8%,-4.2%,13.5%,8.65%,2.65%
O/N=C1\CCc2nonc2\C1=N/Nc1ccccc1,-2.05%,2.8%,-2.35%,1.45%,7%,-1.9%
NCC(NC(=O)OCc1ccccc1)C(=O)O (configuration not stated),3.2%,12.4%,3.3%,19.1%,5.7%,32.1%
